IDH1 R132H inh: inhibitors of human mutant IDH1 R132H | O75874 | IDH1-R132H enzyme, NADPH consumption, diaphorase/resazurin fluorescence | Potency, µM (series often up to 76.6 µM), usual class: inhibitors | 0.093% of 390,000 active | AID 602179; further: nearly all actives have a fitted effect of over 65% in size
Target sequence (O75874 whole entry R132H, stated change not applied): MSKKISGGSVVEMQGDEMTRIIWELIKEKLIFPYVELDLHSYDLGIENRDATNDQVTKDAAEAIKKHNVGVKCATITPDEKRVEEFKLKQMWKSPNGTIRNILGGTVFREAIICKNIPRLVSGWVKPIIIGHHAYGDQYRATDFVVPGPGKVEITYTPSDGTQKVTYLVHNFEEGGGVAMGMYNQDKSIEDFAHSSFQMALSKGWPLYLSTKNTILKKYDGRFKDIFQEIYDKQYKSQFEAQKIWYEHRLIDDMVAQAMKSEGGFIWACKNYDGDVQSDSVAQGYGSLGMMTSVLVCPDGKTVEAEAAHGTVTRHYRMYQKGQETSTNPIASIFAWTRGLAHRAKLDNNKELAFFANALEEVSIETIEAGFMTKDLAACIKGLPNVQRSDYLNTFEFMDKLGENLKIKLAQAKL
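IDH1-R132H (0.5 ug/mL dispensed) in pH 7.5 Tris buffer was preincubated 30 min with compound, then given a substrate mix of 0.016 mM NADPH and 2 mM alpha-KG for 80 min at room temperature; remaining NADPH was read by diaphorase/resazurin fluorescence.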
Nrf2 block: inhibitors of Nrf2 signaling; Potency, µM (highest dose often 46 µM), most hits filed as inhibitors; AID 504444; A549 ARE-Fluc reporter, luciferase luminescence, 18-24 h; 2.1% of 360,000 active; further: nearly all actives have a fitted effect of over 60% in size
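In this cell-based qHTS, ARE-driven firefly luciferase in A549 cells reports Nrf2 activity; the luminescent signal after BugLite lysis is the measured value, with a prior CellTiter-Fluor read for cell health.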
Anesthetic bind: binds horse apoferritin like a general anesthetic. apoferritin/1-aminoanthracene competitive binding, fluorescence. Potency, µM (top dose mostly 77.5 µM), usual class: inhibitors. P02791. 0.074% of 350,000 active. AID 485281; further: nearly all actives have a fitted effect of over 20% in size
Target sequence (P02791 2-175 limits assumed): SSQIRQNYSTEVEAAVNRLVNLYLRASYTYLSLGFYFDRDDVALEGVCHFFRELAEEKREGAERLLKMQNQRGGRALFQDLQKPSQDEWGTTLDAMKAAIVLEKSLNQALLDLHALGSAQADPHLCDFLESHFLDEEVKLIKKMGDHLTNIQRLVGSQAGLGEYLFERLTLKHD
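Horse-spleen apoferritin (10 uM) in 50% saturated 1-aminoanthracene in PBS was incubated 10 min at room temperature with compound. Fluorescence (ex 380, em 535 nm) was normalized to free and bound 1-AMA, with concentration-response fitted by a four-parameter Hill equation.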
Nrf2 activator: Nrf2 pathway activation | AREc32 ARE-luciferase reporter (MCF7-derived line), luminescence, 24 h | Potency, µM (doses to about 46.1 µM), hits mostly activators | 0.31% of 410,000 active; further: nearly all actives have a fitted effect of over 65% in size
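Luminescent ARE reporter assay in AREc32_Fluc cells: overnight plating at 37 deg C, 24 hr compound incubation, Steady-Glo added, 30 min RT before reading.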
Giardia killer: Giardia lamblia killing; Giardia lamblia trophozoite viability; activity change, % at 7.66 µM, hits read low; 0.15% of 340,000 active; in the data active means activity change below about -80%; inconclusive means between about -30% and that limit;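 further: parasites exposed to compound for two days anaerobically before the ATP read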
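Killing of trophozoites was scored by loss of ATP luminescence after a 48 hrs anaerobic exposure to compounds at 37 deg C, using 100 cells per well.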
A549 viability: counter-screen for Nrf2 inhibitors: cytotoxicity in A549 cells | A549 ARE-Fluc cells, CellTiter-Fluor viability, 18-24 h | Potency, µM (top dose mostly 46 µM), usual class: inhibitors | 0.16% of 390,000 active | AID 504648
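A549 ARE_Fluc cells in 5% FBS OPTI-MEM were exposed to compounds in concentration-response for 18-24 h at 37 deg C. Viability was read by CellTiter-Fluor fluorescence (Ex 405/Em 525) after 30 min, before the luciferase read.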
IDH1 autofl: interferes with resorufin fluorescence in IDH1 counter-screen; 750 tested, under 10 active; AID 623980; shares compounds with IDH1 R132H inh; inhibition of signal, % at 51.2 µM; Resorufin detection reagent fluorescence interference, cell-free
WT IDH1 inh: wild-type IDH1 (human) inhibition counterscreen | Potency, µM (doses to about 115 µM), actives largely listed as inhibitors | shares compounds with IDH1 R132H inh | WT IDH1 enzyme, NADPH diaphorase/resazurin fluorescence | AID 623995 | 9% of 750 active; further: nearly all actives have a fitted effect of over 55% in size
Target sequence (O75874 whole entry, looked up): as the sequence (O75874 whole entry R132H, stated change not applied) above, with H132R counted along it
mIDH1 confirm: confirmation of human mutant IDH1 inhibitors. shares compounds with IDH1 R132H inh. IDH1 R132H enzyme, NADPH diaphorase/resazurin fluorescence. Potency, µM (top dose mostly 76.6 µM), most hits filed as inhibitors. 83% of 750 active; further: nearly all actives have a fitted effect of over 50% in size
Numbers stand for hits; 0 = inactive; ? = inconclusive; - = not tested or not shown; [ ] = dose if it differs, or a comment. Sampled rows, rich in hits. Any-hit rate of the full collection: about 2.3%. Unless noted, the call rests on the fitted dose curve; in most records, active means well fitted curve in the direction sought with a large enough effect; inconclusive means small, poorly fitted or top-dose-only effect, or another doubt; inactive means no such curve, though single readings can be large; an effect the other way counts as inactive or inconclusive.

SMILES | IDH1 R132H inh | Nrf2 block | Anesthetic bind | Nrf2 activator | Giardia killer | A549 viability | IDH1 autofl | WT IDH1 inh | mIDH1 confirm
COc1ccc(Nc2nc(-c3ccc(C)cc3)nc3ccccc23)c(OC)c1 | 0 | - | 0 | 0 | - | 0 | - | - | -
COc1ccc(N(C)C(=O)c2ccc3c(Cl)c4c(nc3c2)CCCC4)c(OC)c1 | ? | ? | 0 | 0 | ? | 0 | 0 | 0 | 39.8µM
COc1ccc(C2C(C#N)=C3NC(=O)c4c(sc5c4CCCCC5)N3C3=C2C(=O)CC(C)(C)C3)cc1 (stereo unspecified) | ? | ? | 0 | 0 | 0 | ? | 0 | 0 | 0
COc1ccccc1NS(=O)(=O)c1ccc(N/N=C/c2c(C)nn(-c3ccccc3)c2N2CCCC2)c([N+](=O)[O-])c1 | 0 | ? | 0 | 0 | 0 | ? | - | - | -
Cc1ccc(C)c(N(C(=O)c2ccco2)C(C(=O)NC2CCCC2)c2ccco2)c1 (stereo unspecified) | 46.5µM | 0 | 0 | 0 | 0 | 0 | 0 | 0 | 20µM
Cc1cccc(C(=O)NCc2nnc(SCC(=O)Nc3ccccc3F)n2-c2ccccc2)c1 | 0 | 0 | 0 | 0 | - | 0 | - | - | -
O=c1c2ccccc2nc(-c2ccc(Cl)cc2)n1CCCOc1ccccc1F | 0 | 0 | 0 | 0 | - | 0 | - | - | -
O=C1/C(=C/c2ccncc2)Oc2cc(OS(=O)(=O)c3ccccc3)ccc21 | 46µM | 0 | 0 | 0 | 0 | 0 | 0 | ? | 16µM
O=c1cc(CN2CCc3ccccc32)nc2sccn12 | 32µM | 0 | 0 | 0 | 0 | 0 | 0 | ? | 50µM
COCCN1C(=O)c2[nH]nc(-c3cc(C)ccc3O)c2C1c1ccc(C(C)C)cc1 (stereo unspecified) | ? | 0 | ? | 0 | - | ? | 0 | 0 | 32µM
CC(C)C(=O)N1CCC1(C)C(=O)Nc1nc2ccccc2[nH]1 (stereo unspecified) | - | - | - | 0[9.22 µM] | - | - | - | - | -
COc1ccc(-c2nnc(SCC(=O)NCCc3ccccc3)nc2-c2ccc(OC)cc2)cc1 | 0 | - | 0 | 0 | - | 0 | - | - | -
C=CCSC1=N/C(=C\c2cc(OCC)c(OC(C)=O)c([N+](=O)[O-])c2)C(=O)S1 | ? | 0 | 0 | 0 | 0 | 0 | 0 | ? | 25µM
O=C1CCSC2(C(=O)N(Cc3ccc(F)cc3)c3ccccc32)N1c1cccc(F)c1 (stereo unspecified) | 28µM | 0 | 0 | 0 | - | 0 | 0 | 0 | ?
Cc1ccc(CN(Cc2cc3cc(C)ccc3[nH]c2=O)Cc2nnnn2Cc2ccccc2)cc1 | - | 0 | - | - | 0 | 0 | - | - | -
Cc1ccc(C(C(=O)NC2CCCCC2)N(C(=O)Cc2c[nH]c3ccccc23)c2ccccc2)o1 (stereo unspecified) | ? | ? | 0 | 0 | 0 | 0 | 0 | 0 | 7.08µM
CC(C)ON(CC(=O)NO)S(=O)(=O)c1ccc(-c2ccccc2)cc1 | - | - | 0 | - | - | - | - | - | -
COc1ccc(SCC(Cc2ccccc2)N2CCN(CCc3ccccc3)CCC2=O)cc1 (stereo unspecified) | - | 0 | 0 | - | 0 | 0 | - | - | -
COc1ccc(CCNc2oc(COc3ccc(Br)cc3)nc2C#N)cc1OC | 0 | ? | 0 | 0 | ? | 0 | - | - | -
Cc1ccccc1CC1C(=O)Nc2ccc(Br)cc21 (stereo unspecified) | - | 0 | ? | 0 | - | 0 | - | - | -
O=C1CSC2(C(=O)N(Cc3ccccc3)c3ccccc32)N1c1ccc(Cl)cc1 (stereo unspecified) | ? | - | 0 | 0 | - | 0 | 0 | 0 | 25µM
NNC(=O)CN1C(c2ccc(Cl)cc2)=Nc2ccc(Br)cc2C1c1ccccc1 (stereo unspecified) | ? | 0 | 0 | 0 | 0 | 0 | 0 | ? | 0
COc1ccc(-c2c(-c3ccsc3)oc(=O)c3cc(OC)c(OC)cc23)cc1 | 11µM | 0 | - | 0 | 0 | 0 | 0 | 0 | 8.9µM
CCc1nnc(SCc2cccc(F)c2)c2cc3sc(C)cc3n12 | 0 | ? | 0 | 0 | - | 0 | - | - | -
CCN(CC)S(=O)(=O)c1ccc(NC(=O)c2ccc(N(C)S(C)(=O)=O)cc2)cc1 | 0 | - | 0 | 0 | 0 | ? | - | - | -
CCN1C(=O)[C@H]2[C@@H](c3ccc(-c4ccc(OC)cc4)c(OC)c3)N3CCCC[C@@]3(C(=O)OC)[C@H]2C1=O | ? | ? | - | 0 | 0 | 0 | 0 | 0 | 13µM
Cc1ccccc1OCC(=O)N/N=C/c1ccccn1 | 0 | 0 | 0 | 0 | 0 | 0 | - | - | -

High-throughput results: PubChem, National Center for Advancing Translational Sciences (NCATS)
